Measurements from PubChem BioAssay AID1159580 (chemical genetic matrix, 2015).
Several values for one entry are separate records, joined by “and”; a condition that tells them apart may be missing. Equal values may be shown once. Hit rate of the full screen: of about 5,500 compounds, about 2,000 (36%) were called active. About 18% were inconclusive and are not listed. Cut-off read from the data, not from the text of the source: active = normalized growth mostly below about 0.91 (no sharp cut-off); inconclusive = no clear call, values can overlap the other calls; inactive = mostly above about 0.92. This is one part of the list.

Assay: chemical genetic growth profiling, strain panel (AID 1159580);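 note: tested at 20 µM; growth read once vehicle control cultures reached saturation at 30 °C; 1 = growth at the plate median or of vehicle wells; lower values mean less growth of the strain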
Conditions: S. cerevisiae deletion strains, growth OD

Measured: normalized growth

COC(=O)C[C@H]1C(C)(C)[C@@H](OC(C)=O)[C@@H]2CC3C4CC(=O)O[C@@H](c5ccoc5)[C@]4(C)CCC3[C@@]1(C)C2=O (some centres not stated)
inactive: locus YAL013W, strain DEP1, hits give low values 1 | locus YAL021C, strain ccr4, hits give low values 0.979 | locus YAL026C, strain drs2, hits give low values 1.01 | locus YAL030W, strain snc1, hits give low values 1 | locus YBL061C, strain skt5, hits give low values 1.02 | locus YBR009C, strain hhf1, hits give low values 0.988 | locus YBR021W, strain FUR4, hits give low values 0.965 | locus YBR023C, strain chs3, hits give low values 1.02 | locus YBR171W, strain sec66, hits give low values 1.03 | locus YBR229C, strain ROT2, hits give low values 0.999 | locus YBR231C, strain swc5, hits give low values 1.01 | locus YBR279W, strain paf1, hits give low values 1.01 | locus YCL011C, strain gbp2, hits give low values 1 | locus YCL016C, strain dcc1, hits give low values 1.01 | locus YCL029C, strain bik1, hits give low values 0.973 | locus YCL069W, strain vba3, hits give low values 1.01 | locus YCR088W, strain abp1, hits give low values 1.01 | locus YDL005C, strain med2, hits give low values 1.01 | locus YDL035C, strain GPR1, hits give low values 0.995 | locus YDL040C, strain nat1, hits give low values 1.01 | locus YDL074C, strain BRE1, hits give low values 0.985 | locus YDL101C, strain DUN1, hits give low values 1.02 | locus YDL134C, strain PPH21, hits give low values 1.04 | locus YDL185W, strain tfp1, hits give low values 1.02 | locus YDL192W, strain arf1, hits give low values 0.989 | locus YDR001C, strain nth1, hits give low values 1.01 | locus YDR069C, strain doa4, hits give low values 1.01 | locus YDR101C, strain arx1, hits give low values 0.996 | locus YDR137W, strain rgp1, hits give low values 1.01 | locus YDR159W, strain sac3, hits give low values 1.03 | locus YDR162C, strain NBP2, hits give low values 1.01 | locus YDR195W, strain ref2 0.98 | locus YDR297W, strain sur2, hits give low values 0.999 | locus YDR318W, strain mcm21, hits give low values 1.01 | locus YDR334W, strain swr1, hits give low values 1.01 | locus YDR335W, strain msn5, hits give low values 1.04 | locus YDR388W, hits give low values 1.02 | locus YDR392W, strain spt3, hits give low values 1.02 | locus YDR502C, strain sam2, hits give low values 1.04 | locus YEL003W, strain gim4, hits give low values 1.01 | locus YEL037C, strain rad23, hits give low values 1.01 | locus YEL061C, strain CIN8 (second series), hits give low values 1.01 | locus YEL061C, strain CIN8, hits give low values 0.995 | locus YER015W, strain faa2, hits give low values 1 | locus YER016W, strain bim1, hits give low values 1.01 | locus YER110C, hits give low values 1.02 | locus YER111C, strain swi4, hits give low values 1.02 | locus YER155C, strain BEM2 (second series), hits give low values 1.03 | locus YER155C, strain BEM2, hits give low values 1 | locus YER167W, strain BCK2, hits give low values 0.996 | locus YFR010W, strain ubp6, hits give low values 1 | locus YGL078C, strain dbp3, hits give low values 1.01 | locus YGL086W, strain mad1, hits give low values 1.01 | locus YGL167C, strain pmr1, hits give low values 1.02 | locus YGL173C, strain kem1, hits give low values 1.02 | locus YGL227W, strain vid30, hits give low values 1.02 | locus YGL240W, strain doc1, hits give low values 1.03 | locus YGL248W, strain PDE1, hits give low values 1.04 | locus YGL253W, strain hxk2, hits give low values 1.01 | locus YGR135W, strain pre9, hits give low values 1.07 | locus YGR252W, strain gcn5, hits give low values 1.05 | locus YHR013C, strain ard1, hits give low values 1.02 | locus YHR027C, strain rpn1, hits give low values 1.02 | locus YHR030C, strain SLT2, hits give low values 0.994 and 1.02 | locus YHR079C, strain IRE1 (second series), hits give low values 1.01 | locus YHR079C, strain IRE1, hits give low values 1.01 | locus YHR094C, strain hxt1, hits give low values 1.01 | locus YHR129C, strain ARP1, hits give low values 1.01 | locus YHR142W, strain chs7, hits give low values 0.997 | locus YHR200W, strain rpn10, hits give low values 1 | locus YIL066C, strain RNR3, hits give low values 0.997 | locus YIL073C, strain SPO22, hits give low values 1.01 | locus YIL125W, strain kgd1, hits give low values 1 | locus YIR030C, strain dcg1, hits give low values 1.01 | locus YJL092W, strain hpr5, hits give low values 1.01 | locus YJL095W, strain BCK1 (second series), hits give low values 1 | locus YJL095W, strain BCK1, hits give low values 1.04 and 1.01 | locus YJL115W, strain asf1, hits give low values 1.01 | locus YJL129C, strain trk1, hits give low values 1.01 | locus YJL134W, strain LCB3, hits give low values 0.99 | locus YJL154C, strain vps35, hits give low values 1 | locus YJL164C, strain tpk1, hits give low values 1 | locus YJL166W, strain qcr8, hits give low values 0.999 | locus YJL168C, strain set2, hits give low values 1.02 | locus YJL187C, strain SWE1 (second series), hits give low values 1.05 | locus YJR066W, strain TOR1, hits give low values 0.963 | locus YKL009W, strain mrt4, hits give low values 0.998 | locus YKL068W, hits give low values 1.01 | locus YKL085W, strain MDH1 (second series), hits give low values 1 | locus YKL085W, strain MDH1, hits give low values 1 | locus YKL160W, strain elf1, hits give low values 1.02 | locus YKL190W, strain CNB1, hits give low values 1 | locus YKR001C, strain vps1, hits give low values 0.995 | locus YKR026C, strain gcn3, hits give low values 1.01 | locus YKR091W, strain srl3, hits give low values 1.01 | locus YLL001W, strain dnm1, hits give low values 1.01 | locus YLL026W, hits give low values 1 | locus YLL041C, strain sdh2, hits give low values 1 | locus YLR027C, strain aat2, hits give low values 0.999 | locus YLR039C, strain RIC1, hits give low values 0.993 | locus YLR058C, strain SHM2, hits give low values 1.02 | locus YLR102C, strain apc9, hits give low values 1.02 | locus YLR113W, strain HOG1, hits give low values 0.988 | locus YLR221C, strain rsa3, hits give low values 0.999 | locus YLR258W, strain gsy2, hits give low values 1.01 | locus YLR262C, strain YPT6 (second series), hits give low values 0.955 | locus YLR268W, strain sec22, hits give low values 0.985 | locus YLR320W, strain mms22, hits give low values 1.02 | locus YLR342W, strain FKS1, hits give low values 1 | locus YLR357W, strain rsc2, hits give low values 1.03 | locus YLR370C, strain arc18, hits give low values 1.02 | locus YLR371W, strain rom2, hits give low values 0.989 | locus YLR384C, strain iki3, hits give low values 1.02 | locus YLR418C, strain cdc73, hits give low values 1.04 | locus YML016C, strain PPZ1, hits give low values 1.01 | locus YML032C, strain rad52, hits give low values 0.994 | locus YML120C, strain ndi1, hits give low values 1.02 | locus YML124C, strain tub3, hits give low values 1.01 | locus YMR058W, strain fet3, hits give low values 1.01 | locus YMR078C, strain ctf18, hits give low values 1.02 | locus YMR125W, strain sto1, hits give low values 1.01 | locus YMR129W, hits give low values 0.999 | locus YMR205C, strain PFK2, hits give low values 1 | locus YMR223W, strain ubp8, hits give low values 1.01 | locus YMR231W, strain pep5, hits give low values 1.01 | locus YMR307W, strain GAS1, hits give low values 0.876 | locus YNL067W, strain RPL9B, hits give low values 1.05 | locus YNL071W, strain lat1, hits give low values 1.02 | locus YNL183C, strain NPR1, hits give low values 0.981 | locus YNL209W, strain ssb2, hits give low values 0.996 | locus YNL233W, strain BNI4, hits give low values 0.988 | locus YNL248C, strain rpa49, hits give low values 1 | locus YNL250W, strain rad50, hits give low values 1.04 | locus YNL271C, strain bni1, hits give low values 1.01 | locus YNL298W, strain CLA4, hits give low values 1.01 | locus YNL307C, strain MCK1, hits give low values 1.03 | locus YNL322C, strain KRE1 (second series), hits give low values 1.02 | locus YNR049C, strain mso1, hits give low values 0.996 | locus YNR052C, strain pop2, hits give low values 1.04 | locus YOL012C, strain htz1 0.967 | locus YOL147C, strain pex11, hits give low values 1.01 | locus YOR001W, strain rrp6, hits give low values 1.01 | locus YOR061W, strain CKA2, hits give low values 0.992 | locus YOR069W, strain VPS5, hits give low values 1 | locus YOR070C, strain gyp1, hits give low values 1.01 | locus YOR080W, strain dia2, hits give low values 1.01 | locus YOR083W, strain WHI5, hits give low values 1.02 | locus YOR106W, strain vam3, hits give low values 0.988 | locus YOR136W, strain idh2, hits give low values 1.02 | locus YOR144C, strain elg1, hits give low values 1.02 | locus YOR184W, strain ser1, hits give low values 0.973 | locus YOR231W, strain MKK1, hits give low values 1.01 | locus YOR265W, strain rbl2, hits give low values 1.01 | locus YOR270C, strain vph1, hits give low values 0.902 | locus YOR290C, strain snf2, hits give low values 1.02 | locus YOR316C, strain cot1, hits give low values 1.02 | locus YPL051W, strain arl3, hits give low values 1.02 | locus YPL078C, strain atp4, hits give low values 1.03 | locus YPL106C, strain sse1, hits give low values 1.02 | locus YPL240C, strain hsp82, hits give low values 1 | locus YPL241C, strain CIN2, hits give low values 0.988 | locus YPL256C, strain CLN2, hits give low values 0.996 | locus YPR119W, strain clb2, hits give low values 1.01 | locus YPR141C, strain kar3, hits give low values 1.01 | locus YPR163C, strain tif3, hits give low values 1.03 | locus YPR167C, strain met16, hits give low values 1.02 | strain wtn01, hits give low values 1
